Among all 5,500 compounds or so, about 2,000 (36%) were called active. Roughly 18% stayed inconclusive and do not appear here. No stated cut-off is given here; in the data, active means normalized growth mostly below about 0.91 (no sharp cut-off); inconclusive means no clear call, values can overlap the other calls; inactive means mostly above about 0.92. This is one part of the list.
Assay: chemical genetic growth profiling, strain panel (AID 1159580);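 further: tested at 20 µM; growth read once vehicle control cultures reached saturation at 30 °C; 1 = growth at the plate median or of vehicle wells; lower values mean less growth of the strain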
Details: S. cerevisiae deletion strains, growth OD

Measured: normalized growth

CC(=O)O[C@@H]1CC(=O)[C@@]2(C)C(CC(=O)[C@]3(C)C2CC[C@@]2(C)[C@H](c4ccoc4)OC(=O)C4OC423)C1(C)C (some centres undefined)
inactive: locus YBR021W, strain FUR4, hits give low values 0.98 | locus YBR229C, strain ROT2, hits give low values 0.991 | locus YCL029C, strain bik1, hits give low values 1.01 | locus YDL035C, strain GPR1, hits give low values 0.987 | locus YDL074C, strain BRE1, hits give low values 0.976 | locus YDL101C, strain DUN1, hits give low values 0.996 | locus YDL134C, strain PPH21, hits give low values 1.01 | locus YDL185W, strain tfp1, hits give low values 1.02 | locus YDL192W, strain arf1, hits give low values 1.01 | locus YDR101C, strain arx1, hits give low values 1 | locus YDR162C, strain NBP2, hits give low values 1 | locus YDR318W, strain mcm21, hits give low values 1 | locus YDR388W, hits give low values 1.01 | locus YDR502C, strain sam2, hits give low values 1 | locus YEL061C, strain CIN8, hits give low values 0.998 | locus YER110C, hits give low values 1.01 | locus YER155C, strain BEM2, hits give low values 1 | locus YER167W, strain BCK2, hits give low values 0.993 | locus YGL078C, strain dbp3, hits give low values 1.01 | locus YGL086W, strain mad1, hits give low values 1.01 | locus YGL248W, strain PDE1, hits give low values 0.995 | locus YGR135W, strain pre9, hits give low values 1 | locus YGR229C, strain SMI1, hits give low values 0.988 | locus YGR252W, strain gcn5, hits give low values 0.976 | locus YHR079C, strain IRE1 (second series), hits give low values 1.01 | locus YHR094C, strain hxt1, hits give low values 1 | locus YHR129C, strain ARP1, hits give low values 1 | locus YHR200W, strain rpn10, hits give low values 1 | locus YIL066C, strain RNR3, hits give low values 1 | locus YIL073C, strain SPO22, hits give low values 1.04 | locus YIL125W, strain kgd1, hits give low values 1 | locus YIR030C, strain dcg1, hits give low values 1.01 | locus YJL095W, strain BCK1, hits give low values 0.963 | locus YJL134W, strain LCB3, hits give low values 0.999 | locus YJL168C, strain set2, hits give low values 1.01 | locus YJL187C, strain SWE1 (second series), hits give low values 0.996 | locus YKL009W, strain mrt4, hits give low values 1.01 | locus YKL068W, hits give low values 1.01 | locus YKL085W, strain MDH1 (second series), hits give low values 1.03 | locus YKL085W, strain MDH1, hits give low values 1.03 | locus YKL190W, strain CNB1, hits give low values 1 | locus YKR001C, strain vps1, hits give low values 1.01 | locus YLR039C, strain RIC1, hits give low values 1.02 | locus YLR058C, strain SHM2, hits give low values 0.998 | locus YLR102C, strain apc9, hits give low values 1.01 | locus YLR262C, strain YPT6, hits give low values 1.05 | locus YLR268W, strain sec22, hits give low values 0.998 | locus YLR371W, strain rom2, hits give low values 1 | locus YLR418C, strain cdc73, hits give low values 0.996 | locus YML016C, strain PPZ1, hits give low values 1 | locus YML032C, strain rad52, hits give low values 1.01 | locus YML124C, strain tub3, hits give low values 1.01 | locus YMR078C, strain ctf18, hits give low values 1.02 | locus YMR223W, strain ubp8, hits give low values 1.01 | locus YMR307W, strain GAS1, hits give low values 0.994 | locus YNL067W, strain RPL9B, hits give low values 0.997 | locus YNL233W, strain BNI4, hits give low values 0.993 | locus YNL250W, strain rad50, hits give low values 1.04 | locus YNL271C, strain bni1, hits give low values 1 | locus YNL298W, strain CLA4, hits give low values 1.01 | locus YNL307C, strain MCK1, hits give low values 1.03 | locus YNL322C, strain KRE1, hits give low values 1 | locus YNR052C, strain pop2, hits give low values 1.01 | locus YOL006C, strain TOP1, hits give low values 0.912 | locus YOL012C, strain htz1 0.729 | locus YOL147C, strain pex11, hits give low values 1 | locus YOR061W, strain CKA2, hits give low values 1 | locus YOR069W, strain VPS5, hits give low values 0.996 | locus YOR136W, strain idh2, hits give low values 1.02 | locus YOR144C, strain elg1, hits give low values 1.01 | locus YOR184W, strain ser1, hits give low values 1.02 | locus YOR316C, strain cot1, hits give low values 1.01 | locus YPL055C, strain LGE1, hits give low values 0.989 | locus YPL241C, strain CIN2, hits give low values 0.997 | locus YPR119W, strain clb2, hits give low values 1.02 | locus YPR141C, strain kar3, hits give low values 1.01 | locus YPR163C, strain tif3, hits give low values 1.01 | locus YPR167C, strain met16, hits give low values 1.02 | strain wtn01, hits give low values 1.01
